20 compounds from PubChem BioAssay (NCI) can be followed below.

The panel holds about 79,000 compounds, 15% with a hit somewhere; the sample as a whole holds those more often. Values without a mark were called inactive. Activity calls are given as the source filed them. Cut-off read from the data, not from the text of the source: active = growth inhibition above about 70%; inactive = the rest.

The nature of test [1]: NCI Yeast Anticancer Drug Screen. Data for the rad50 strain (AID 155).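 Note: 0% = growth of vehicle-only cultures of the same strain.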 Conditions: S. cerevisiae rad50 strain growth inhibition; at 50.0 µM; hits give high values. An outline of the steps: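 Growth of the mutant yeast was measured after compound exposure and referenced to vehicle-treated cultures.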
A short description of test [2]: NCI Yeast Anticancer Drug Screen. Data for the mec2-1 strain (AID 157). Conditions: S. cerevisiae mec2-1 strain, at 50.0 µM, hits give high values. An outline of the steps: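 Strain: mec2-1 (DNA repair/cell cycle alteration). Compound exposure, then growth measured; inhibition expressed relative to vehicle.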
Test [3] can be described thus: NCI Yeast Anticancer Drug Screen. Data for the sgs1 mgt1 strain (AID 161).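 Note: 0% = growth of cultures given vehicle only.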 Conditions: S. cerevisiae sgs1 mgt1 strain, at 50.0 µM, hits give high values. Put shortly:
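Mutant yeast exposed to compound; growth scored against vehicle-only wells.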

Test [4] can be described thus: NCI Yeast Anticancer Drug Screen. Data for the cln2 rad14 strain (AID 165).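 Note: 0% = growth equal to vehicle treated cultures.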 Particulars: S. cerevisiae cln2 rad14 strain, at 50.0 µM, hits give high values. An outline of the steps:
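Compounds are applied to the cln2 rad14 yeast strain, and growth is then compared with that of vehicle-treated cultures to give inhibition.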

Test [5] in a line: NCI Yeast Anticancer Drug Screen. Data for the bub3 strain (AID 167). Conditions: S. cerevisiae bub3 mutant strain, at 50.0 µM, hits give high values. An outline of the steps:
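Whole-cell yeast assay. The mutant strain was incubated with compounds, and growth inhibition was determined by comparison with vehicle-treated cells.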

The nature of test [6]: NCI Yeast Anticancer Drug Screen. Data for the mlh1 rad18 strain (AID 175). Conditions: S. cerevisiae mlh1 rad18 strain growth inhibition; at 50.0 µM; hits give high values. Put shortly:
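Read-out is yeast growth inhibition, calculated against vehicle-only controls. The compound was applied to a strain engineered with DNA damage repair alterations.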

As for `Cc1cc(C)nc(NS(=O)(=O)c2ccc(NC(=O)c3cccc4c(Nc5ccc(S(=O)(=O)N=C(N)N)cc5)c5ccccc5nc34)cc2)n1`, the growth inhibition in test [1] was 0.75%; in test [2], 14.7%; in test [3], -10.5%; in test [4], 37.5%; in test [5], 26.1%; in test [6] it was 15.9%.
With `O=C1c2ccccc2C(=O)c2c(O)cc([N+](=O)[O-])cc21`, the growth inhibition was 18.2% in test [1]; 3.05% in test [2]; 11.7% in test [3]; 6.05% in test [4]; 14.2% in test [5]; -1.5% in test [6].
Consider `COc1ccc2c(c1)c(CC(=O)O)c(Br)n2Cc1ccccc1`, for which the growth inhibition in test [1] was 27.9%; in test [2], 33.4%; in test [3], 12%; in test [4], 21.4%; in test [5], 20.1%; in test [6], 77.7% (active).
`C=CCNC(=S)/N=C\C(C(=O)OCC)=C(/O)C(=O)OCC`: the growth inhibition is -18.6% in test [1]; -18.4% in test [2]; -16.6% in test [3]; -21.7% in test [4]; -8.85% in test [5]; -29.8% in test [6].
For the compound `CCOC(=O)/C=C/C(=O)[O-].CCOC(=O)/C=C/C(=O)[O-].NC1CCCCC1N.[Pt+4]`, the growth inhibition is 19.2% in test [1]; 25.9% in test [2]; 19.4% in test [3]; -2.1% in test [4]; 20.1% in test [5]; 10.2% in test [6].
As for `CN(CN(C)N=Nc1ccc(Br)cc1)CN(C)N=Nc1ccc(Br)cc1`, the growth inhibition in test [1] was -0.7%; in test [2], 19.6%; in test [3] it was 4.45%; in test [4] it was 23.2%; in test [5] it was 5.1%; in test [6], 15%.
Turning to `Cc1cc(N(CCC#N)CCC#N)ccc1/C=C1N=C(/C=C/c2ccccc2)N(c2ccc(S(N)(=O)=O)cc2)C\1=O`, the growth inhibition was 0.75% in test [1]; -0.2% in test [2]; -18.8% in test [3]; 0.6% in test [4]; -21.1% in test [5]; -3.9% in test [6].
On to `O=C(O)CCc1nc2ccccc2c(=O)n1Cc1ccccc1`, for which the growth inhibition in test [1] was 11.1%; in test [2] it was 10.1%; in test [3], -7.3%; in test [4] it was -6.1%; in test [5] it was 2.8%; in test [6], 10.4%.
Take `CC(=O)Nc1ccc(C(=O)N2N=C(C)/C(=C/c3cccc([N+](=O)[O-])c3)C2=O)cc1`: the growth inhibition in test [1] was -9.8%; in test [2], -17.6%; in test [3], -47.5%; in test [4] it was 2.55%; in test [5] it was -21.9%; in test [6], -32.2%.
Consider `CCOC(=O)C1CC2(CCC(=O)O2)C(=O)O1` (stereo not given), for which the growth inhibition in test [1] was -5.15%; in test [2] it was -5.95%; in test [3], -20.6%; in test [4], 3.05%; in test [5] it was -5.75%; in test [6], -6.85%.
Turning to `CCCCCCCc1cc(OC(=O)c2c(C)cc(OC)cc2O)cc(O)c1C(=O)O`, the growth inhibition was 13.4% in test [1]; -16.2% in test [2]; 8.65% in test [3]; -10% in test [4]; -14.2% in test [5]; 16.8% in test [6].
Turning to `COc1cc2cnc(-c3ccncc3)c(O)c2cc1OC`, the growth inhibition is 30.9% in test [1]; 40.6% in test [2]; 37.2% in test [3]; 1.9% in test [4]; 36.2% in test [5]; 28.6% in test [6].
As to `C=C(C)C(=O)O[C@H]1C/C(CO)=C/CCC(=C)C(OC(C)=O)[C@H]2OC(=O)C(=C)[C@H]12` (stereo not given in full), the growth inhibition in test [1] is 10.4%; in test [2], 36.8%; in test [3], -0.9%; in test [4] it was 6.85%; in test [5], -21.9%; in test [6], -20.2%.
On to `CCC(C)C(C(=O)OCCC[N+]1(C)CCCCC1)c1ccccc1` (stereo not given), for which the growth inhibition in test [1] is 49.9%; in test [2], -6.75%; in test [3], 18.2%; in test [4], -4.4%; in test [5] it was 5.75%; in test [6], 14%.
Take `CC(C)CCCC(C)C1CCC2C3CC=C4CC(OC5CCC6(C)C(=CCC7C6CCC6(C)C(C(C)CCCC(C)C)CCC76)C5)CCC4(C)C3CCC12C` (stereo not given): the growth inhibition in test [1] is -0.05%; in test [2] it was -12.8%; in test [3], -17.1%; in test [4], -10.7%; in test [5] it was -1.75%; in test [6], 4.8%.
For the compound `CCOC(=O)/C=C/SCCCN`, the growth inhibition was 3.95% in test [1]; -1.4% in test [2]; 3.3% in test [3]; -22.3% in test [4]; -4.75% in test [5]; 6.4% in test [6].
`CCCCCCOCC(=O)O`: the growth inhibition in test [1] is -6.75%; in test [2], -11.2%; in test [3] it was -7.25%; in test [4], -19.8%; in test [5], -10.4%; in test [6] it was -13.7%.
For `OCC1(CO)CCC=CO1`, the growth inhibition in test [1] was 3.8%; in test [2], -7.8%; in test [3], 2.5%; in test [4], 10.7%; in test [5], 1.05%; in test [6] it was 5%.
For `CCCC1C(C#N)(C#N)C(C#N)=C(N)C1(C)C(C)=O` (stereo not given), the growth inhibition is 3.4% in test [1]; 6.8% in test [2]; -18.7% in test [3]; 0.4% in test [4]; -23.8% in test [5]; -34.9% in test [6].
Turning to `CC(=O)Oc1ccc(-c2ccccc2)cc1C(=O)O`, the growth inhibition in test [1] is 5.9%; in test [2], 1.55%; in test [3], 29.4%; in test [4], -15.7%; in test [5], 41.3%; in test [6] it was 11.6%.
